For test [1], the system named is Wnt5a (protein binding on small-molecule microarray). Kind of test: Wnt5a binders on small-molecule microarray, primary screen, biophysical, 635/667 nm fluorescence (AID 1142).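 Also: fluorescence read at 667 nm with signal to noise per printed feature.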 The note with it: 635 nm fluorescence, higher = more signal.
Test [2] in a line: cell viability in Huh7 cells, primary screen, cytotoxicity control for HCV replication inhibitor project, CellTiter-Glo luminescence, basal, 48 h (AID 1143).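 Also: Huh7 hepatoma cells carrying a hepatitis C replication reporter with no stimulus; test concentration not given here.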 The settings on record: Huh7 HCV replicon, higher = more signal, called active from +8 up or from −8 down.
Test [3] in a line: P. aeruginosa biofilm formation inhibitors, primary screen, PAO1 strain, BacTiter-Glo luminescence, LB-PBS (AID 1144). The settings on record: 12 h, higher = more signal.
Test [4] can be described thus: CREB reporter modulators without forskolin, primary screen, cell-based, PC12, CRE-LacZ reporter, unstimulated (AID 1145). The note with it: no forskolin, luminescence, 4.5 h, higher = more signal, called active from +8 up or from −8 down.
The nature of test [5]: CREB reporter modulators under forskolin, primary screen, cell-based, PC12, CRE-LacZ reporter, forskolin-stimulated (AID 1146).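 Also: PC12 cells with 6xCRE LacZ reporter stimulated by forskolin 10 µM; beta-galactosidase reporter signal reflecting CREB driven transcription.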 The settings on record: luminescence, 4.5 h, higher = more signal, called active from +8 up or from −8 down.
The target in test [6] is Streptavidin (Streptomyces avidinii) (UniProt P22629). Kind of test: streptavidin binders on small-molecule microarray, primary screen, artefact control for SMM compound annotation, biophysical, 635/667 nm fluorescence (AID 1147).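 Also: signal reflects streptavidin binding to arrayed compounds as a control protein.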 The settings on record: streptavidin binding, higher = more signal.
Streptavidin (Streptomyces avidinii), sequence (P22629 whole entry, looked up): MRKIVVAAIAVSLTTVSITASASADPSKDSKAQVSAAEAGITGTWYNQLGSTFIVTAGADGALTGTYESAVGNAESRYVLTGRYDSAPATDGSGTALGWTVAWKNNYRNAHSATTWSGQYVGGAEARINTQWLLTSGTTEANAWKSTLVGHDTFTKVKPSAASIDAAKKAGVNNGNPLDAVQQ
Test [7] can be described thus: small-molecule binders of probe aInhba, primary screen, biochemical, small-molecule microarray, 635/667 nm fluorescence (AID 1148).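 Also: score merges 667nm spot fluorescence with signal-to-noise for antibody binding to printed compounds.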 The settings on record: higher = more signal.
Test [8] addresses Torsin-1A (Homo sapiens) (UniProt O14656). In words: torsin A binders from cell lysate, primary screen, small-molecule microarray, wild-type, 635/667 nm (AID 1149). The note with it: COS7 hTOR1A-WT lysate, 635 nm fluorescence, higher = more signal.
The target is the same in test [9]. In words: small-molecule binders of mutant TOR1A in lysate, primary screen, cell lysate, small-molecule microarray, COS7 lysate, 635/667 nm fluorescence (AID 1150).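 Also: score pools 667 nm emission and signal to noise measuring lysate protein binding.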 The settings on record: COS7 hTOR1A mutant lysate, 635 nm fluorescence, higher = more signal.
The subject of test [10] is Sonic hedgehog protein (Shh). Kind of test: small-molecule binders of Shh protein, primary screen, biochemical, small-molecule microarray, 635/667 nm fluorescence (AID 1151).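 Also: Shh protein binding to compounds spotted on small-molecule microarray slides; score combines spot fluorescence intensity with signal-to-noise across triplicate slides.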 The note with it: small-molecule microarray binding, 635 nm fluorescence; higher = more signal.
Test [11] can be described thus: E. coli DRC41 culture turbidity changes, primary screen, E. coli filamentation inducer project, strain DRC41, OD650, 48 h (AID 1152).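 Also: E. coli MC1000 strain DRC41 lacking acrAB efflux pump and sulA.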 The settings on record: E. coli DRC41 (acrAB sulA), higher = more signal, called active from +8 up or from −8 down.
Test [12] is described as follows: small-molecule binders of probe aLefty1, primary screen, biochemical, small-molecule microarray, 635/667 nm fluorescence (AID 1153).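 Also: score merges spot fluorescence with signal-to-noise ratio from the scanned slide images.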 The note with it: higher = more signal.
The nature of test [13]: PSAC antagonists in infected red cells, primary screen, cell-based, P. falciparum Indochina, OD700, 1 h (AID 1154). The note with it: P. falciparum Indochina infected RBC osmotic lysis, higher = more signal, called active from +8 up or from −8 down.
Test [14] in a line: PSAC antagonists in infected red cells, primary screen, cell-based, P. falciparum Indochina, OD700, 2 h (AID 1155).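 Also: lysis reports solute entry through the parasite surface anion channel PSAC; channel blockers reduce lysis of infected cells.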 The settings on record: P. falciparum Indochina infected erythrocytes, osmotic lysis OD700; higher = more signal, called active from +8 up or from −8 down.
Test [15] can be described thus: osmotic lysis modulators in infected erythrocytes, primary screen, PSAC antagonist project, cell-based, P. falciparum Indochina, OD700, 3 h (AID 1156). The settings on record: higher = more signal, called active from +8 up or from −8 down.
A short description of test [16]: PSAC antagonists in infected red cells, primary screen, cell-based, P. falciparum Indochina, OD700, 18 h (AID 1157). The note with it: P. falciparum Indochina infected erythrocytes, osmotic lysis OD700, 18 h; higher = more signal, called active from +8 up or from −8 down.
Test [17] in a line: modulators of S6 phosphorylation in cells, primary screen, cell-based, A549, cytoblot, luminescence, serum-stimulated (AID 1158).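 Also: serum-stimulated A549 lung adenocarcinoma cells; signal is phosphorylated S6 detected by cytoblot immunostaining with HRP secondary.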 The note with it: A549 phospho-S6 cytoblot, 5 h, higher = more signal.
For test [18], the target named is NADPH oxidase 2 (Homo sapiens) (UniProt P04839). In words: NOX2-dependent H2O2 signal modulators, primary screen, NOX inhibitor project, cell-based, HEK293-NOX2, PMA-stimulated, Amplex Red fluorescence (AID 1159). Also: test concentration not given here. The note with it: 45 min, higher = more signal, called active from +8 up or from −8 down.
NADPH oxidase 2 (Homo sapiens), sequence (P04839 whole entry, looked up): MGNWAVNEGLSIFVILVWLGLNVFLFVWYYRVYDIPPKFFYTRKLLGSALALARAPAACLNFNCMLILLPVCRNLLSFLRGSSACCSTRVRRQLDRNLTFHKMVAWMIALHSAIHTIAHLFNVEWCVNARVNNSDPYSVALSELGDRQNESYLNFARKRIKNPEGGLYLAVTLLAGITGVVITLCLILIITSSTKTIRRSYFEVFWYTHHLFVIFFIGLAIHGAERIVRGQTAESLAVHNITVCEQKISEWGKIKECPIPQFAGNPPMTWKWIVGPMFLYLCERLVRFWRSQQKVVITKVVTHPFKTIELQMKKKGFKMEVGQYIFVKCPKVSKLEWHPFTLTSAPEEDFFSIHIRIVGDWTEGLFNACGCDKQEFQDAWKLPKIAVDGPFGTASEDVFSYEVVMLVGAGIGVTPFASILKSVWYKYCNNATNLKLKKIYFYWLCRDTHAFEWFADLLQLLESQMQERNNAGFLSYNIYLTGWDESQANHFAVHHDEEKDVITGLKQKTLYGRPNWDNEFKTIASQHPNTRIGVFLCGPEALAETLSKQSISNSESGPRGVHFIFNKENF
For test [19], the target named is NADPH oxidase 4 (Homo sapiens) (UniProt Q9NPH5). Kind of test: NOX4-dependent H2O2 signal modulators, primary screen, NOX inhibitor project, cell-based, HEK293-NOX4, tetracycline-induced, Amplex Red fluorescence (AID 1160). The note with it: 45 min, higher = more signal, called active from +8 up or from −8 down.
NADPH oxidase 4 (Homo sapiens), sequence (Q9NPH5 whole entry, looked up): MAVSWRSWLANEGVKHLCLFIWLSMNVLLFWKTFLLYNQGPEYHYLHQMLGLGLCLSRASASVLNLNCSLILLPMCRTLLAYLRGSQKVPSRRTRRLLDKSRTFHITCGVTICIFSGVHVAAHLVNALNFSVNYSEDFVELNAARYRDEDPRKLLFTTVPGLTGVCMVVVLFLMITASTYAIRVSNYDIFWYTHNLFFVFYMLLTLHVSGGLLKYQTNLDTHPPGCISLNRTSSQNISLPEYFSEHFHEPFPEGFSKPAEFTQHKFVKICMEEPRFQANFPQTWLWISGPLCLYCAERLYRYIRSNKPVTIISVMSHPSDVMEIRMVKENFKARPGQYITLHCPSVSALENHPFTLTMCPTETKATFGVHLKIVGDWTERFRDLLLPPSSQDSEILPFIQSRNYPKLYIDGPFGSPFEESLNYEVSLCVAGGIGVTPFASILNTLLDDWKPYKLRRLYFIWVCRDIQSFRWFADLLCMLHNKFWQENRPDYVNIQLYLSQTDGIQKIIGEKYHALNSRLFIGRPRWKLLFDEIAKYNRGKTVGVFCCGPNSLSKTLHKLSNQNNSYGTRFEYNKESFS
Test [20] has as its target NADPH oxidase 5 (Homo sapiens) (UniProt Q96PH1). Kind of test: NOX5-dependent H2O2 signal modulators, primary screen, NOX inhibitor project, cell-based, HEK293-NOX5, Amplex Red fluorescence (AID 1161). The settings on record: HEK293-NOX5, ionomycin, 45 min, higher = more signal.

The source made the active and inactive calls. Unless noted, no rule for the calls is given here.

NADPH oxidase 5 (Homo sapiens), sequence (Q96PH1 whole entry, looked up): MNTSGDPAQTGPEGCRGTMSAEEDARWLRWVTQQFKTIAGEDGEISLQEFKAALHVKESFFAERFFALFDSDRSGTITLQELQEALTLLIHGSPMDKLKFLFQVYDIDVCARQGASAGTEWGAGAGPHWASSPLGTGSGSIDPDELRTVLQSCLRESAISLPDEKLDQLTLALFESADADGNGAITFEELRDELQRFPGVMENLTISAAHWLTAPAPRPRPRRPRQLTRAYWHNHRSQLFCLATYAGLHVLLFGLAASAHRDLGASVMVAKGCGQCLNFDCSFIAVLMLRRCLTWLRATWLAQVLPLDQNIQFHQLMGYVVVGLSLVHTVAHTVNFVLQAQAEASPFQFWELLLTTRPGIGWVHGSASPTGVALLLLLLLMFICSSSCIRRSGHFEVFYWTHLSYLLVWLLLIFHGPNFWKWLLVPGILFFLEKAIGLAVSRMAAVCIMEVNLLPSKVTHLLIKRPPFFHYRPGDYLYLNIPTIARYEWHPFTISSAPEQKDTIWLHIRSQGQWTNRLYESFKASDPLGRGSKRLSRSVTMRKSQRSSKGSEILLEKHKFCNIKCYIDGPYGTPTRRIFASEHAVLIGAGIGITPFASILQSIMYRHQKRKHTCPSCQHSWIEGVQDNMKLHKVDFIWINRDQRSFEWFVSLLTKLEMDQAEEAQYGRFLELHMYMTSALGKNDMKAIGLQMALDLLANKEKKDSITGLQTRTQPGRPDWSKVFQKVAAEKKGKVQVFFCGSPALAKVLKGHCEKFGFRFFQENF
Torsin-1A (Homo sapiens), sequence (O14656 whole entry, looked up): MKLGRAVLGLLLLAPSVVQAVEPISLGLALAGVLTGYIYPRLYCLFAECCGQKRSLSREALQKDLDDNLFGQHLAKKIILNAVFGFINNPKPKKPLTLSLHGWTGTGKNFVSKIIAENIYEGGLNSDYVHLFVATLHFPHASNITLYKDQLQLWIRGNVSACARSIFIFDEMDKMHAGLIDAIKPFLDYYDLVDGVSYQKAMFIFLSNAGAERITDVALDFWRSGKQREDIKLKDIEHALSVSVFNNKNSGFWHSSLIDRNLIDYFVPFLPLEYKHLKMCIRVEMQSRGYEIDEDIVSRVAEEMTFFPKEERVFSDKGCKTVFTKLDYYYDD

Turning to `COc1ccc(C(=O)Nc2ccc(CN3C(=O)[C@]4(O[C@H](CC(=O)N5CCC[C@H]5CO)[C@@H]([Si](C)(C)c5ccc(OC)cc5)[C@@H]4C)c4ccccc43)cc2)cc1`, the composite z-score came out at 0.156 in [1]; 0.111 in [6]; 0.0785 in test [7]; 0.585 with Torsin-1A (Homo sapiens) [8]; 0.421 in the test with Torsin-1A (Homo sapiens) [9]; 2.05 in [10]. Also, in [12], the composite z-score stood at 0.385. Further, the z-score in test [2] was -4.81 (inactive); in test [3] it was -0.00818 (inactive); in test [4], 2.62 (inactive); in test [5], 0.124 (inactive); in test [11], -0.951 (inactive); in test [13], 7.69 (inactive). Also, the z-score in test [14] is 1.45 (inactive); in [15], -0.749 (inactive); in test [16], 0.598 (inactive); in test [17], 0.424; in [18] it was 2.62 (inactive); in test [19], 1.45 (inactive). The compound further yielded a z-score in test [20] of 4.87.
Turning to `CO[C@H]1O[C@H](CO)[C@@H](OC(=O)Nc2cccc(F)c2)[C@H](OC(=O)Nc2ccccc2)[C@H]1OC(=O)Nc1ccccc1`, the composite z-score is 0.701 in test [1]; -0.0985 in test [6]; 0.226 in test [7]; 1.28 with Torsin-1A (Homo sapiens) [8]; 0.616 with Torsin-1A (Homo sapiens) [9]; 1.61 in [10]. The compound also displayed a composite z-score in [12] of 0.435. Further, the z-score in test [2] was -4.58 (inactive); in [3], -0.703 (inactive); in [4], -0.0484 (inactive); in test [5] it was -1.22 (inactive); in [11] it was -0.198 (inactive); in test [13] it was 4.41 (inactive). Also, the z-score was 1.13 (inactive) in test [14]; -0.711 (inactive) in test [15]; 0.986 (inactive) in test [16]; 0.627 in test [17]; -6.46 (inactive) in test [18]; -1.09 (inactive) in test [19]. Also, in test [20], the z-score was -2.13.
As to `NCCCCCNC(=O)[C@H]1C[C@H]2C(=O)N3CCC[C@H]3C(=O)N2[C@H]1c1ccc(O)cc1`, the composite z-score in test [1] was found to be 0.354; in test [6] it was 1.23; in test [7] it was 0.336; with Torsin-1A (Homo sapiens) [8], 1.66; with Torsin-1A (Homo sapiens) [9], 1.09; in test [10], 1.65. This compound also had a composite z-score in [12] of 1.17. Further, the z-score in [2] was 0.173 (inactive); in [3], -0.12 (inactive); in test [4], 0.285 (inactive); in test [5], 0.165 (inactive); in [11], -0.607 (inactive); in [13], 0.888 (inactive). Moreover, the z-score in [14] was 0.0655 (inactive); in [15], -1.9 (inactive); in test [16], 0.0061 (inactive); in [17], -0.604; in test [18] it was 0.0724 (inactive); in test [19], 0.719 (inactive). Also, the z-score in test [20] is -0.182.
As to `Cc1ccc(S[C@]2(C(=O)O)CC(=O)N(C(C)C)[C@@H]2c2ccc(CO)cc2)cc1`, the composite z-score was -0.201 in [1]; -0.186 in test [6]; -0.147 in test [7]; -0.366 with Torsin-1A (Homo sapiens) [8]; 1.12 in the test with Torsin-1A (Homo sapiens) [9]; -0.317 in test [10]. The same compound gave a composite z-score in test [12] of -0.668. The z-score in test [2] was -2.62 (inactive); in test [3], -2.2 (inactive); in [4] it was -0.206 (inactive); in [5], -0.244 (inactive); in test [11], 1.99 (inactive); in [13], 1.05 (inactive). The z-score was -0.354 (inactive) in test [14]; -1.28 (inactive) in test [15]; -0.951 (inactive) in [16]; 2.66 in test [17]; 0.149 (inactive) in test [18]; -0.716 (inactive) in test [19]. This compound came in with a z-score in test [20] of -0.877.

Values taken from PubChem BioAssay.
